According to PubChem BioAssay AID1159580 (chemical genetic matrix, 2015):
Where “and” joins values, the source holds several entries; their conditions need not be identical. Equal values may be shown once. Screen size: about 5,500 compounds; about 2,000 (36%) were called active. Roughly 18% stayed inconclusive and do not appear here. Cut-off read from the data, not from the text of the source: active = normalized growth mostly below about 0.91 (no sharp cut-off); inconclusive = no clear call, values can overlap the other calls; inactive = mostly above about 0.92. The list shows a part of the results.

Assay: chemical genetic growth profiling, strain panel (AID 1159580);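 note: tested at 20 µM; growth read once vehicle control cultures reached saturation at 30 °C; 1 = growth at the plate median or of vehicle wells; lower values mean less growth of the strain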
Details: S. cerevisiae deletion strains, growth OD

Measured: normalized growth

O=c1[nH]c2cc(Cl)c(Cl)cc2[nH]c1=O
inactive: locus YAL013W, strain DEP1, hits give low values 1 and 0.993 | locus YAL021C, strain ccr4, hits give low values 1.03 | locus YAL026C, strain drs2, hits give low values 0.993 | locus YAL030W, strain snc1, hits give low values 0.989 | locus YAL040C, strain CLN3, hits give low values 1.11 | locus YBL061C, strain skt5, hits give low values 0.982 | locus YBR009C, strain hhf1, hits give low values 0.988 | locus YBR021W, strain FUR4, hits give low values 1 | locus YBR023C, strain chs3, hits give low values 1 | locus YBR171W, strain sec66, hits give low values 0.98 | locus YBR229C, strain ROT2, hits give low values 1.01 | locus YBR231C, strain swc5, hits give low values 0.979 | locus YBR279W, strain paf1, hits give low values 0.985 | locus YCL011C, strain gbp2, hits give low values 0.984 | locus YCL016C, strain dcc1, hits give low values 0.997 | locus YCL029C, strain bik1, hits give low values 1.04 | locus YCL061C, strain MRC1 (second series), hits give low values 1.01 | locus YCL069W, strain vba3, hits give low values 0.999 | locus YCR088W, strain abp1, hits give low values 0.997 | locus YDL005C, strain med2, hits give low values 0.982 | locus YDL035C, strain GPR1, hits give low values 1.01 | locus YDL040C, strain nat1, hits give low values 0.994 | locus YDL074C, strain BRE1, hits give low values 1.03 | locus YDL101C, strain DUN1, hits give low values 1.02 | locus YDL134C, strain PPH21, hits give low values 1.01 | locus YDL185W, strain tfp1, hits give low values 1.02 | locus YDL192W, strain arf1, hits give low values 1.02 | locus YDR001C, strain nth1, hits give low values 1 | locus YDR069C, strain doa4, hits give low values 0.969 | locus YDR101C, strain arx1, hits give low values 1.03 | locus YDR137W, strain rgp1, hits give low values 0.994 | locus YDR150W, strain NUM1, hits give low values 1.01 | locus YDR159W, strain sac3, hits give low values 0.901 | locus YDR162C, strain NBP2, hits give low values 1.01 | locus YDR195W, strain ref2 1 | locus YDR297W, strain sur2, hits give low values 0.99 | locus YDR318W, strain mcm21, hits give low values 1.02 | locus YDR334W, strain swr1, hits give low values 0.994 | locus YDR335W, strain msn5, hits give low values 1 | locus YDR363W, strain ESC2, hits give low values 0.968 | locus YDR388W, hits give low values 1.02 | locus YDR392W, strain spt3, hits give low values 0.92 | locus YDR502C, strain sam2, hits give low values 1.03 | locus YEL003W, strain gim4, hits give low values 0.993 | locus YEL037C, strain rad23, hits give low values 1 | locus YEL061C, strain CIN8 (second series), hits give low values 1.01 | locus YEL061C, strain CIN8, hits give low values 1.01 | locus YER002W, strain NOP16, hits give low values 0.997 | locus YER015W, strain faa2, hits give low values 0.995 | locus YER016W, strain bim1, hits give low values 0.992 | locus YER110C, hits give low values 1.04 | locus YER111C, strain swi4, hits give low values 0.991 | locus YER155C, strain BEM2 (second series), hits give low values 0.967 | locus YER155C, strain BEM2, hits give low values 1 | locus YER167W, strain BCK2, hits give low values 1.02 | locus YFR010W, strain ubp6, hits give low values 0.985 | locus YGL078C, strain dbp3, hits give low values 1.03 | locus YGL086W, strain mad1, hits give low values 1.01 | locus YGL167C, strain pmr1, hits give low values 0.999 | locus YGL173C, strain kem1, hits give low values 0.984 | locus YGL227W, strain vid30, hits give low values 0.986 | locus YGL240W, strain doc1, hits give low values 0.966 | locus YGL248W, strain PDE1, hits give low values 1.01 | locus YGL253W, strain hxk2, hits give low values 0.975 | locus YGR078C, strain PAC10, hits give low values 1.02 and 1.04 | locus YGR135W, strain pre9, hits give low values 1.02 | locus YGR229C, strain SMI1, hits give low values 1.01 | locus YGR252W, strain gcn5, hits give low values 1.01 | locus YHR013C, strain ard1, hits give low values 0.988 | locus YHR027C, strain rpn1, hits give low values 0.986 | locus YHR030C, strain SLT2, hits give low values 1.01 | locus YHR079C, strain IRE1 (second series), hits give low values 1.02 | locus YHR094C, strain hxt1, hits give low values 1.01 | locus YHR129C, strain ARP1, hits give low values 1.01 | locus YHR142W, strain chs7, hits give low values 1.01 | locus YHR200W, strain rpn10, hits give low values 1.02 | locus YIL066C, strain RNR3, hits give low values 1.01 | locus YIL073C, strain SPO22, hits give low values 1.1 | locus YIL125W, strain kgd1, hits give low values 1.02 | locus YIR030C, strain dcg1, hits give low values 1.04 | locus YJL092W, strain hpr5, hits give low values 0.997 | locus YJL095W, strain BCK1 (second series), hits give low values 1.02 | locus YJL095W, strain BCK1, hits give low values 1.02 | locus YJL115W, strain asf1, hits give low values 1 | locus YJL129C, strain trk1, hits give low values 0.95 | locus YJL134W, strain LCB3, hits give low values 1.01 | locus YJL154C, strain vps35, hits give low values 0.999 | locus YJL164C, strain tpk1, hits give low values 0.998 | locus YJL166W, strain qcr8, hits give low values 0.989 | locus YJL168C, strain set2, hits give low values 1.02 | locus YJL187C, strain SWE1 (second series), hits give low values 1.01 | locus YJR043C, strain POL32, hits give low values 1.01
